Measured values reported in publication PMC5540273 (PLoS ONE, 2017).

Tests used:
Conditions in all cases: concentration: 1 μM, replicates: in singlicate; n = 1
[1] = tested on: FLT1
[2] = tested on: FLT3-autoinhibited
[3] = tested on: FLT3
[4] = tested on: FLT4
[5] = tested on: FRK
[6] = tested on: FYN
[7] = tested on: GAK
[8] = tested on: T1, GCN2(Kin.Dom.2,S808G)
T1 construct: gene EIF2AK4

[9] = tested on: GRK1
[10] = tested on: T2, GRK2
T2 construct: gene ADRBK1
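Also: KINOMEscan kinase panel screen.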

Structure (SMILES)	%Inh [1] [%]	%Inh [2] [%]	%Inh [3] [%]	%Inh [4] [%]	%Inh [5] [%]	%Inh [6] [%]	%Inh [7] [%]	%Inh [8] [%]	%Inh [9] [%]	%Inh [10] [%]
Cc1cccc2c(-c3ccncn3)c(-c3ccc(F)cc3)nn12 [GW515532]	32	12	0	10	0	1	76	18	3	0
O=C(Nc1n[nH]c2cc(-c3ccsc3)ccc12)C1CC1 [SB-732932]	14	29	75	0	0	4	28	0	0	0
O=c1cc(N2CCOCC2)nc2n(Cc3ccccc3F)ccn12 [GSK2297428]	24	0	0	2	20	0	0	0	0	0
COc1cccc(C2=C(Nc3cc(Cl)c(O)c(Cl)c3)C(=O)NC2=O)c1 [SB-390767]	20	0	0	10	20	30	100	0	3	0
Cc1ccc(-c2nc(Nc3ccncc3)c3ccccc3n2)s1 [GSK189015]	39	17	23	10	7	0	53	13	9	1
Cc1ccc(NC(=O)Nc2ccccc2)cc1-c1ccc(C(=O)Nc2ccncc2)cc1 [GSK1398471]	32	0	36	21	61	33	4	50	2	0
COC(=O)C(Cc1ccccc1)NC(=O)NC1CCN(c2ccnc(Nc3ccc(F)cc3)n2)C1 (centres unmarked) [GSK1379714]	33	5	2	0	0	0	0	6	100	0
CSc1ccc(-c2nc3n(c2-c2ccncc2)CCC3)cc1 [SKF-105561]	7	7	8	0	0	0	10	2	8	0
COC(=O)c1cccc(NC(=O)NC2CCN(c3ccnc(Nc4ccc(OC)cc4)n3)C2)c1 (centres unmarked) [GSK1379746]	26	0	0	4	11	8	0	0	0	0
COc1ccc(Nc2nccc(N3CCC(NC(=O)C(C)c4ccc(Cl)cc4)CC3)n2)cc1 (centres unmarked) [GSK1379812]	26	0	0	2	0	12	1	0	0	0
COc1ccc(CSc2nnc(-c3ccc4ncsc4c3)o2)cc1C(F)(F)F	0	0	0	10	0	0	0	0	0	0
FC(F)(F)c1ccccc1-c1cc(-c2c[nH]nc2-c2ccccn2)ccn1 [GW679396]	18	0	0	0	17	0	27	0	0	0
COC(=O)c1cccc(NC(=O)NC2CCN(c3ccnc(Nc4ccc(F)cc4)n3)C2)c1 (centres unmarked) [GSK1379725]	24	0	0	0	13	15	0	0	5	0
COc1ccc(CSc2nnc(-c3ccc4nccn4c3)o2)cc1C(F)(F)F	35	25	15	9	0	0	6	0	5	0
CCn1c(-c2c(N)noc2C)nc2cnccc21 [SB-737856]	20	0	0	0	11	3	21	7	0	0
CN1c2ccc(-c3ccc(C(N)=O)cc3)cc2-c2[nH]ncc2S1(=O)=O	5	27	31	0	0	3	6	33	1	0
CNc1cc(-c2ccc3c(N)n[nH]c3c2)nc(N)n1 [GSK2224810]	15	16	0	2	7	20	9	0	6	0
